In PubChem BioAssay (NCI):
This is part of a sample that, as a whole, favours compounds with a hit. Of some 83,000 tested, about 20% had one in any assay.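 Step 1: grow cells in 96-well plates. Step 2: add test compound at a single concentration. Step 3: incubate 48 h. Step 4: record percent growth.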 The source made the active and inactive calls. The calls were made as follows: active = growth percent below 10; inactive = the rest.

Legend:
Assay in all cases: NCI-60 one-dose screen, 48 h (100 = growth as untreated, 0 = no growth, -100 = all killed)
Conditions in all cases: 10 µM unless noted
DU-145 prostate = tested on: DU-145 prostate
K-562 leukemia = tested on: K-562 leukemia
MALME-3M melanoma = tested on: MALME-3M melanoma
MDA-MB-231 breast = tested on: MDA-MB-231 breast
SF-268 CNS = tested on: SF-268 CNS
SF-295 CNS = tested on: SF-295 CNS
SF-539 CNS = tested on: SF-539 CNS
UACC-257 melanoma = tested on: UACC-257 melanoma
HCT-15 colon = tested on: HCT-15 colon
HT29 colon = tested on: HT29 colon
SNB-75 CNS = tested on: SNB-75 CNS
SNB-19 CNS = tested on: SNB-19 CNS
U251 CNS = tested on: U251 CNS
PC-3 prostate = tested on: PC-3 prostate
SK-MEL-5 melanoma = tested on: SK-MEL-5 melanoma
UACC-62 melanoma = tested on: UACC-62 melanoma
LOX IMVI melanoma = tested on: LOX IMVI melanoma
SK-MEL-28 melanoma = tested on: SK-MEL-28 melanoma
M14 melanoma = tested on: M14 melanoma

Measured: growth

Clc1ccc(C2c3ccccc3-c3nccn32)c(Cl)c1 (configuration not stated)
inactive: DU-145 prostate 92.4% | K-562 leukemia 35.5% | MALME-3M melanoma 83.8% | MDA-MB-231 breast 84.1% | SF-268 CNS 99.3% | SF-295 CNS 41.7% | SF-539 CNS 88.5% | UACC-257 melanoma 80.5% | HCT-15 colon 72.1% | HT29 colon 77.9% | SNB-75 CNS 83.1% | SNB-19 CNS 88.8% | U251 CNS 86.3% | PC-3 prostate 64.2% | SK-MEL-5 melanoma 47.3% | UACC-62 melanoma 73.2% | LOX IMVI melanoma 76.5% | SK-MEL-28 melanoma 112%

O=C(c1ccc(N2CCOCC2)cc1[N+](=O)[O-])N1CCOCC1
inactive: DU-145 prostate 114% | K-562 leukemia 159% | MALME-3M melanoma 103% | MDA-MB-231 breast 134% | SF-268 CNS 110% | SF-539 CNS 107% | UACC-257 melanoma 43.9% | HCT-15 colon 96.2% | HT29 colon 90.5% | SNB-75 CNS 31.8% | SNB-19 CNS 96.9% | U251 CNS 105% | PC-3 prostate 93.6% | SK-MEL-5 melanoma 136% | UACC-62 melanoma 97% | LOX IMVI melanoma 98.3% | SK-MEL-28 melanoma 96.9%
active: SF-295 CNS -38.9%

COC(=O)c1c(NC(=O)CSc2nnnn2-c2ccc(OC)cc2)sc(C)c1C
inactive: DU-145 prostate 108% | K-562 leukemia 81.5% | MALME-3M melanoma 104% | MDA-MB-231 breast 76.5% | SF-268 CNS 93.5% | SF-295 CNS 156% | SF-539 CNS 98.3% | UACC-257 melanoma 16.8% | M14 melanoma 95.8% | HT29 colon 107% | SNB-75 CNS 79.4% | SNB-19 CNS 102% | U251 CNS 99.6% | PC-3 prostate 85% | SK-MEL-5 melanoma 115% | UACC-62 melanoma 74.8% | LOX IMVI melanoma 91.2% | SK-MEL-28 melanoma 108%

COc1cccc(-c2nc3cc(NC(=O)c4ccc(Cl)c(C#N)c4)ccc3o2)c1
inactive: SF-295 CNS 25.3% | HCT-15 colon 51.6% | PC-3 prostate 14.4% | UACC-62 melanoma 38.6% | LOX IMVI melanoma 21.9%
active: DU-145 prostate 8.18% | K-562 leukemia 8.47% | MALME-3M melanoma -56.5% | MDA-MB-231 breast 8.99% | SF-268 CNS -5.11% | SF-539 CNS -70.7% | UACC-257 melanoma 4.33% | M14 melanoma -82.7% | HT29 colon -3.37% | SNB-75 CNS -2.82% | SNB-19 CNS 5.09% | U251 CNS -12.9% | SK-MEL-5 melanoma 5.38% | SK-MEL-28 melanoma -7.87%

O=C(O)C1CCN(S(=O)(=O)c2ccc(-c3ccccc3)cc2)CC1
inactive: DU-145 prostate 114% | K-562 leukemia 109% | MALME-3M melanoma 127% | MDA-MB-231 breast 98.7% | SF-268 CNS 108% | SF-295 CNS 192% | SF-539 CNS 109% | UACC-257 melanoma 56.2% | M14 melanoma 109% | HCT-15 colon 107% | HT29 colon 111% | SNB-75 CNS 102% | SNB-19 CNS 103% | U251 CNS 104% | PC-3 prostate 80.9% | SK-MEL-5 melanoma 108% | UACC-62 melanoma 94.5% | LOX IMVI melanoma 103% | SK-MEL-28 melanoma 91.4%

O=C(CN1CCN(c2ccc(Cl)cc2)CC1)N1CCN(c2nnc(-c3ccc(Cl)cc3)c(-c3ccc(Cl)cc3)n2)CC1
inactive: DU-145 prostate 87% | K-562 leukemia 33% | MALME-3M melanoma 114% | MDA-MB-231 breast 95.1% | SF-268 CNS 83.4% | SF-295 CNS 82.3% | SF-539 CNS 82.3% | M14 melanoma 74.3% | HCT-15 colon 59% | HT29 colon 57.3% | SNB-75 CNS 75.6% | SNB-19 CNS 78% | U251 CNS 74.2% | PC-3 prostate 30.5% | SK-MEL-5 melanoma 58.2% | UACC-62 melanoma 69.9% | LOX IMVI melanoma 51.8% | SK-MEL-28 melanoma 93.6%

O=C(Nc1nn2c(-c3cc(C(F)(F)F)cc(C(F)(F)F)c3)nnc2s1)C1CCCC1
active: K-562 leukemia 6.69% | MDA-MB-231 breast -32% | SF-295 CNS 1.49% | UACC-257 melanoma 4.69% | M14 melanoma 7.59% | HT29 colon -28.7% | U251 CNS 4.37% | PC-3 prostate 8.85% | SK-MEL-5 melanoma -69.6% | UACC-62 melanoma 7.5%
inactive: DU-145 prostate 33.1% | MALME-3M melanoma 10.4% | SF-268 CNS 28.4% | SF-539 CNS 12.8% | HCT-15 colon 13.6% | SNB-75 CNS 37.9% | SNB-19 CNS 26.6% | LOX IMVI melanoma 13.1% | SK-MEL-28 melanoma 30.4%

O=C(CN1CCN(c2ccc(Cl)cc2)CC1)N1CCN(c2nnc(-c3ccccc3)c(-c3ccccc3)n2)CC1
inactive: DU-145 prostate 62.8% | MALME-3M melanoma 76.5% | MDA-MB-231 breast 64.5% | SF-268 CNS 58.5% | SF-295 CNS 38.4% | SF-539 CNS 50.5% | M14 melanoma 60.1% | HCT-15 colon 42.3% | HT29 colon 29.2% | SNB-75 CNS 65.8% | SNB-19 CNS 60% | U251 CNS 45.8% | PC-3 prostate 12.1% | UACC-62 melanoma 53% | LOX IMVI melanoma 38.5% | SK-MEL-28 melanoma 83%
active: K-562 leukemia 4.43% | SK-MEL-5 melanoma -9.45%

CCc1ccc(-c2nc(SCC(=O)NC3CCCCC3)n[nH]2)cc1
active: UACC-257 melanoma -1.69%
inactive: DU-145 prostate 102% | K-562 leukemia 33.3% | MALME-3M melanoma 88.2% | MDA-MB-231 breast 63.3% | SF-268 CNS 82.6% | SF-295 CNS 15.8% | SF-539 CNS 92.9% | HT29 colon 101% | SNB-75 CNS 85.4% | SNB-19 CNS 98.7% | U251 CNS 89.3% | PC-3 prostate 77.1% | SK-MEL-5 melanoma 61.5% | UACC-62 melanoma 57.8% | LOX IMVI melanoma 67.8% | SK-MEL-28 melanoma 108%

O=C(/C=C/c1ccc([N+](=O)[O-])cc1)c1ccc2c3c(cccc13)CC2
inactive: DU-145 prostate 38.7% | K-562 leukemia 44.8% | MALME-3M melanoma 79.7% | MDA-MB-231 breast 81.4% | SF-268 CNS 80.9% | SF-539 CNS 33.1% | M14 melanoma 95.3% | HCT-15 colon 59.5% | HT29 colon 77.2% | SNB-75 CNS 89% | SNB-19 CNS 82.6% | U251 CNS 13.7% | PC-3 prostate 52.9% | SK-MEL-5 melanoma 97.8% | UACC-62 melanoma 80.2% | LOX IMVI melanoma 67.6% | SK-MEL-28 melanoma 63.9%
active: SF-295 CNS -17.9% | UACC-257 melanoma 3.27%

NC(=O)c1cc(Cl)ccc1NC(=O)c1ccccc1-c1ccccc1
active: DU-145 prostate -8.79% | SF-295 CNS 8.66% | SF-539 CNS -12.5% | M14 melanoma -24% | HT29 colon 9.11% | SNB-75 CNS -5.88%
inactive: K-562 leukemia 11.5% | MALME-3M melanoma 30.4% | MDA-MB-231 breast 29.4% | SF-268 CNS 54.1% | UACC-257 melanoma 68.6% | SNB-19 CNS 31.9% | U251 CNS 21.4% | PC-3 prostate 23.5% | SK-MEL-5 melanoma 26.4% | UACC-62 melanoma 18.6% | LOX IMVI melanoma 28.9% | SK-MEL-28 melanoma 41.5%

COC(=O)C1CCN(S(=O)(=O)c2ccc(-c3ccccc3)cc2)CC1
inactive: DU-145 prostate 110% | K-562 leukemia 103% | MALME-3M melanoma 122% | MDA-MB-231 breast 115% | SF-268 CNS 102% | SF-295 CNS 195% | SF-539 CNS 101% | UACC-257 melanoma 62.7% | M14 melanoma 107% | HCT-15 colon 110% | HT29 colon 109% | SNB-75 CNS 87.8% | SNB-19 CNS 98.5% | U251 CNS 111% | PC-3 prostate 90.3% | SK-MEL-5 melanoma 107% | UACC-62 melanoma 98.2% | LOX IMVI melanoma 107% | SK-MEL-28 melanoma 105%

O=c1sc2ncnc3ncn1c32
inactive: DU-145 prostate 33.6% | K-562 leukemia 15.2% | MALME-3M melanoma 73.6% | MDA-MB-231 breast 43.7% | SF-268 CNS 82% | SF-295 CNS 38.4% | SF-539 CNS 45.8% | UACC-257 melanoma 88.1% | M14 melanoma 14.5% | HCT-15 colon 78% | HT29 colon 56.2% | SNB-75 CNS 46.1% | SNB-19 CNS 97.4% | U251 CNS 87.4% | PC-3 prostate 75.8% | SK-MEL-5 melanoma 89.3% | UACC-62 melanoma 56.8% | LOX IMVI melanoma 12.7% | SK-MEL-28 melanoma 99.6%

O=C(O)c1ccc(CNS(=O)(=O)c2ccc3ccccc3c2)cc1
inactive: DU-145 prostate 93.7% | K-562 leukemia 94.5% | MALME-3M melanoma 93.7% | MDA-MB-231 breast 105% | SF-268 CNS 96.2% | SF-295 CNS 105% | SF-539 CNS 106% | UACC-257 melanoma 99.1% | M14 melanoma 103% | HT29 colon 102% | SNB-75 CNS 90.8% | SNB-19 CNS 104% | U251 CNS 106% | PC-3 prostate 104% | SK-MEL-5 melanoma 105% | UACC-62 melanoma 102% | LOX IMVI melanoma 100% | SK-MEL-28 melanoma 106%

COCCCNS(=O)(=O)c1ncnc2nc[nH]c12
inactive: DU-145 prostate 98.5% | K-562 leukemia 109% | MALME-3M melanoma 107% | MDA-MB-231 breast 124% | SF-268 CNS 106% | SF-295 CNS 129% | SF-539 CNS 99.1% | M14 melanoma 92.6% | HCT-15 colon 124% | HT29 colon 125% | SNB-75 CNS 116% | SNB-19 CNS 122% | U251 CNS 124% | PC-3 prostate 106% | SK-MEL-5 melanoma 109% | UACC-62 melanoma 112% | LOX IMVI melanoma 111% | SK-MEL-28 melanoma 152%

C1=C(Cc2ccccc2)n2cnc3ncnc(c32)S1
inactive: DU-145 prostate 27.3% | K-562 leukemia 14.4% | MALME-3M melanoma 68% | MDA-MB-231 breast 35.1% | SF-268 CNS 71.9% | SF-295 CNS 30% | SF-539 CNS 43.2% | UACC-257 melanoma 74.9% | M14 melanoma 13.2% | HCT-15 colon 71.8% | HT29 colon 55.7% | SNB-75 CNS 45.8% | SNB-19 CNS 94.1% | U251 CNS 78.8% | PC-3 prostate 78.2% | SK-MEL-5 melanoma 86.1% | UACC-62 melanoma 54.5% | SK-MEL-28 melanoma 103%
active: LOX IMVI melanoma 9.31%

NS(=O)(=O)c1ccc(N2CC(c3nc4ccccc4[nH]3)CC2=O)cc1 (configuration not stated)
inactive: DU-145 prostate 109% | K-562 leukemia 97.2% | MALME-3M melanoma 92.9% | MDA-MB-231 breast 85.4% | SF-268 CNS 96.1% | SF-295 CNS 99.9% | SF-539 CNS 96.6% | UACC-257 melanoma 109% | HCT-15 colon 107% | HT29 colon 97.8% | SNB-75 CNS 67.9% | SNB-19 CNS 101% | U251 CNS 99.7% | PC-3 prostate 90.8% | SK-MEL-5 melanoma 99.8% | UACC-62 melanoma 97.4% | LOX IMVI melanoma 94.2% | SK-MEL-28 melanoma 103%
